D3 antag – D3 dopamine receptor (human) antagonism. max response, negative = inhibition, %. P35462. 360,000 compounds, 2.5% hits. D3R cells, DiscoveRx beta-arrestin luminescence, antagonist mode; stronger effect = lower value; in the data active = max response below about -50%; inconclusive = no clear call, values can overlap the other calls; also: % is scaled to controls: 0 for no effect and ±100 for the full control effect
Target sequence (P35462 whole entry, looked up): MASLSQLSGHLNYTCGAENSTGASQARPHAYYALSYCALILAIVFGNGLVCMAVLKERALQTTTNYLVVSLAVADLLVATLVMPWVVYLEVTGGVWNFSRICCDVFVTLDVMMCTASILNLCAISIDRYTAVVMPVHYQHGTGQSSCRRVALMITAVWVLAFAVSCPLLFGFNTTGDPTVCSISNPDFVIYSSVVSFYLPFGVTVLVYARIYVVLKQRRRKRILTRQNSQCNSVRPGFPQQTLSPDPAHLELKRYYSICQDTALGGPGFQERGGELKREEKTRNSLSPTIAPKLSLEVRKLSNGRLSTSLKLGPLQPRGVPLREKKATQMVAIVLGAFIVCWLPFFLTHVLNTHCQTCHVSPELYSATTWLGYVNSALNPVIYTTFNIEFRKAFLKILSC
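Cells expressing the human receptor were seeded at 1500 cells/well, incubated overnight at 37 degrees C in 5% CO2, then exposed to library compounds with dopamine controls for 90 minutes at 37 degrees C before luminescent detection.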
Integrin act MD – activates integrin-mediated alleviation for muscular dystrophy; alpha7betagal myoblasts, beta-gal FDG fluorescence, 48 h; Potency, µM (highest dose often 38.3 µM), for the others: at the highest dose activation, hits mostly activators; 350,000 compounds, 0.064% hits; active = well fitted activation curve with a large enough effect; inconclusive = small, poorly fitted or top-dose-only effect; inactive = no such curve, though single readings can be large or run the other way;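 also: potency is read from the fitted curve at half-maximal effect; 100% = response of the positive control SU9516; nearly all actives have a fitted effect of over 60% in size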
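alpha7betagal+/- myoblasts (passage 13, 250/well) treated 48 h at 37C with compounds at 1:260 dilution of DMSO stock. Lysed, then beta-galactosidase activity read as FDG fluorescence (ex 480/em 540) after 30 min, with pre-read for autofluorescence.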
D3 ag – activates the human D3 dopamine receptor; P35462; D3R DiscoveRx beta-arrestin cells, luminescence, 90 min; max activation, %; 410,000 compounds, 0.58% hits; AID 652048; in the data active = max activation above about 30%; also: 0% is about no effect
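Cells at 1500/well, incubated overnight, then treated with pinned compounds (dopamine as control) for 90 min at 37 degrees C. DiscoveRx reagent added for 30 - 60 minutes at room temperature; luminescence read.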
An asterisk follows results filed as active; ? = inconclusive; · = no result given; [ ] = another dose, or the depositor's remark. In the library only some 2.9% were active in any assay of this set; here they are far more common.

SMILES	D3 antag	Integrin act MD	D3 ag
CCN(CCCNC(=O)c1cc(Nc2ccccc2OC)nc2ccccc12)c1cccc(C)c1	·	·	9
CCN(CC)CCSc1nnc2c3ccccc3n(CCc3ccccc3)c2n1	-79*	-11%	-2
CC(C)OCC(O)CS(=O)(=O)Cc1ccccc1 (centres undefined)	-22	14%	5
N#Cc1c(NC(=O)CSc2ncccn2)oc(-c2ccccc2)c1-c1ccccc1	-23	-44%	3
COc1ccc(CN2CCNC(=O)C2CC(=O)NCCc2nc(C)c(C)s2)c(OC)c1 (centres undefined)	-7	-7%	-15
COc1cc(OC)cc(-c2c(C#Cc3ccsc3)c3cc(-c4ccc(OC)c(F)c4)ccc3n2C)c1	1	12%	50*
CC(=O)c1cccc(NC(=O)C2=CC(c3ccc4c(c3)OCO4)=NS(=O)(=O)N2C)c1	-62*	8%	-21
O=C1C(Cc2ccccc2)Nc2ncnc(N3CCOCC3)c2N1Cc1ccc(Br)cc1 (centres undefined)	-66*	-24%	-27
O=S1(=O)C=C[C@@H](COCc2ccccc2)N1Cc1ccc(Br)cc1	-51*	·	-10
COc1ccc(Cl)cc1NC(=O)Cn1nnc2sc3c(c2c1=O)CCC(C(C)(C)C)C3 (centres undefined)	·	·	7
O=C(COc1ccc2ccc(=O)oc2c1)Nc1ccc(N2CCOCC2)cc1	0	-14%	4
Cc1nc(-n2[nH]c3c(c2=O)CCCC3)[nH]c(=O)c1Cc1ccccc1	-61*	-57%	-14
CCCOCc1ccc(O)c2ncccc12	-71*	-55%	-12
COc1ccc(/C=C/C(=O)N[C@@H](C)C(=O)O)cc1	?	?	6
Cc1nn(Cc2n[nH]c(=S)n2Cc2ccccc2)c(C)c1Cl	-87*	19%	-1
CCN(CC)CCCNC(=O)Cn1ncn2cccc2c1=O	-73*	22%	-8
COc1ccc(-n2c(C)cc(C(=O)COC(=O)c3ccc(O)cc3O)c2C)cc1	55	-47%	44*
COc1ccc2cc(C(=O)N/N=C/c3sc4ccccc4c3O)ccc2c1	?	15%	2
CCc1ccc(CN(C(=O)c2ccco2)C2CCS(=O)(=O)C2)cc1 (centres undefined)	8	26%	-24
Cc1nc(SCC(=O)N2c3ccccc3NC(=O)CC2C)c2c(C)c(C)sc2n1 (centres undefined)	6	-46%	-6
OC[C@@H]1CN(CCN2CCOCC2)C[C@H](n2cnc3c(NC4CC4)ncnc32)O1	0	·	-7
Cc1oc2cc([N+](=O)[O-])c(O)c([N+](=O)[O-])c2c1C(=O)c1ccc(Cl)cc1	-1	-15%	-10
O=C(Nc1cccnc1Cl)c1ccc(S(=O)(=O)N2CCCCCC2)cc1	9	2%[7.66 µM]	2
COc1ccc(CC2=CC(=O)c3ccccc3C2=O)cc1	-56*	-61%	-18
c1ccc(CN2CCCC3(CCCN(Cc4nc(COc5ccccc5)no4)C3)C2)cc1 (centres undefined)	-16	-13%	-10
SMILES	D3 antag	Integrin act MD	D3 ag
Cc1ccc(C(=O)N[C@@H](C)CN2C3=NC[C@H](C(C)C)N3C[C@H]2Cc2ccc(O)cc2)cc1Br	-18	-31%	-41
O=C(Nc1nnc(S(=O)(=O)N2CCCCC2)s1)c1cccc(Br)c1	25	0%	0
CCCN(C(=O)Cn1nc(Cc2ccncc2)c2ccccc2c1=O)c1ccccc1C	·	·	-1
O=c1[nH]cnc2c([N+](=O)[O-])cccc12	-80*	14%	-11
O=C(NC1CCCCC1)c1cccc2c1C(=O)c1ccc(N3CCCC3)cc1S2(=O)=O	-1	25%	24
CCCN1CCc2c(sc(NC(=O)Cc3ccc(F)cc3)c2C(N)=O)C1	-59*	-33%	-19
COc1ccc(Br)cc1CN1CCN(C(=O)c2ccc(OC)c(OC)c2)CC1	-20	3%	-18
COc1ccc(OC)c(NC(=O)CN2CCc3ccccc3C2)c1	-10	11%	-16
O=C1c2ccccc2NC(c2ccc3c(c2)OCCO3)N1c1ccc2c(c1)OCCO2 (centres undefined)	0	22%	-7
O=c1c2c3c(sc2n(CCN2CCCC2)c(=O)n1Cc1ccco1)CCCCC3	-64*	-18%	-10
O=C(COc1ccc(Br)cc1CNCCc1ccccc1)NCc1ccccc1	-25	-60%	-19
O=C(/C=C\Nc1ccccc1Br)c1ccc2c(c1)OCO2	4	-18%	1
CCOC(=O)C/C(C)=N/NC(=O)CNc1cccc(Cl)c1C	1	-1%	1
COc1ccc(C(=O)N/C(N)=N/c2nc3ccccc3o2)cc1	0	23%	3
OCC[C@H]1C[C@H](O)[C@@H](O)[C@@]2(OCCCc3ccccc32)O1	-15	-12%	3
